Consider 40 compounds from PubChem BioAssay (NCATS).

Active and inactive are the calls of the source. Calls follow the shape of the dose curve; as a rule, active = well fitted activation curve with a large enough effect; inconclusive = small, poorly fitted or top-dose-only effect; inactive = flat fitted curve, though single readings scatter.

This test is described as follows: Cellular Toxicity (caspase-3) Mesangial (AID 660).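 Also: combined caspase 3 and 7 activity read by Caspase-Glo luminescence; cells exposed to compound for 16 h before the caspase read.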 Particulars: mesangial cells, normalized: DMSO 0%, 100 µM tamoxifen 100%; series mostly up to 91.7 µM. The source says:
NIH Chemical Genomics Center [NCGC]
NIH Molecular Libraries Screening Centers Network [MLSCN]
National Institutes of Environmental Health Sciences [NIEHS]
National Toxicology Program [NTP]
We have developed a 1536-well cell-based assay for quantitative high throughput screening (qHTS) against a number of cell lines to determine in vitro caspase 3/7 of small molecules. This particular assay uses the mesangial cell line which is derived from normal human renal glomeruli.
NCGC Assay Protocol Summary:
The Caspase-Glo 3/7 assay (Promega) is a homogeneous method to measure caspase-3 and caspase-7 activities in cultured cells. The quantitation of caspase 3/7 activity is based on the cleavage of a peptide-aminoluciferin substrate. After caspase cleaves the substrate the free aminoluciferin is liberated and serves as the substrate of luciferase, which generates the light. The luminescent signal is proportional to amount of caspase 3/7 activity present.
Using the Caspase-Glo 3/7 assay, the amount of caspase 3/7 activity was measured in the mesangial cell line with complete culture medium following compound treatment for 16 hours. The assay was performed in opaque white 1536-well plates. In the screen, tamoxifen and doxorubicin were used as positive controls. Library compounds were measured for their ability to cause the activation of caspase 3/7 in the cell line, as reflected by an increase in luminescence signal, in a concentration-dependent manner. Data were normalized to the controls for basal activity (DMSO only) and 100% stimulation (100 uM tamoxifen). AC50 values were determined from concentration-response data modeled with the standard Hill equation.
qHTS protocol for caspase 3/7 assay in mesangial cell line
[Step] [Parameter] [Value] [Description]
1. Reagent; 5 uL; 1000 mesangial cells/well
2. Time; 5 hr; 37 °C incubation
4. Controls; 23 nL; Tamoxifen 0.23 uM to 100 uM & doxorubicin 7.0 pM to 100 uM
5. Time; 16 hr; 37 °C incubation
6. Reagent; 5 uL; Caspase-Glo 3/7 reagent
7. Time; 20 min; Room Temperature
8. Detection; Luminescence; Viewlux plate reader
Keywords: caspase 3/7, apoptosis, mesangial cell line, luminescence, NTPHTS, NTPHTS_NCGC, NIEHS, EPA, DSSTox, MLSMR, MLSCN, NIH Roadmap, qHTS, NCGC
In the case of `Cc1cc(-c2ccc(N)c(C)c2)ccc1N`, the call was inactive. In the case of `Clc1ccc(C(c2ccccc2Cl)C(Cl)(Cl)Cl)cc1` (stereo not given), the compound was called inactive.

Consider `CN(C)c1ccccc1`, for which the call was inactive. To `Oc1cc(Cl)ccc1Cl` belongs “inactive”; to `CC(C)Br`, “inactive”. To `ClCc1ccccc1` belongs “inactive”; to `CC(C)[C@]12CC(=O)[C@H](C)[C@H]1C2`, “inactive”. Consider `COP(=S)(OC)SCn1nnc2ccccc2c1=O`, for which the compound was classed as inactive. To `CC(C)OC(=O)Cc1ccccc1` belongs “inactive”.

On to `O=[N+]([O-])CCO`, for which the compound was classed as inactive. The value for `c1ccc(Nc2ccc(Nc3ccccc3)cc2)cc1` was “inactive”; that for `Cc1ccc(N)cc1Cl` was “inactive”; that for `Nc1ccc(-c2ccc(N)cc2)cc1` was “inactive”. For the compound `O=[N+]([O-])c1ccccc1-c1ccccc1`, the compound was called inactive. To `Cc1ccccc1[N+](=O)[O-]` belongs “inactive”; to `O=[N+]([O-])c1c(Cl)c(Cl)c(Cl)c(Cl)c1Cl`, “inactive”; to `CN(C)c1ccc(N)cc1`, “inactive”. Take `ClCC(Br)CBr` (stereo not given): the result was inactive. Take `O=NN1CCCCC1`: the compound was classed as inactive. To `CCOS(C)(=O)=O` belongs “inactive”; to `CCCCCCCCCCCOC(=O)c1ccccc1C(=O)OCCCCCCCCCCC`, “inactive”; to `CCOC(=O)C1OC1(C)c1ccccc1` (stereo not given), “inactive”. To `Nn1cnnc1` belongs “inactive”. Regarding `Cc1ccc(N)c(C)c1`, the call was inactive. To `c1ccc(OCC2CO2)cc1` (stereo not given) belongs “inactive”.

For the compound `COC(C)(C)C`, the compound was classed as inactive. To `C=C(Cl)CSC(=S)N(CC)CC` belongs “inactive”; to `NNC(N)=S`, “inactive”. To `CCC/C=N/O` belongs “inactive”.

Consider `C=CCCC#N`, for which the result was inactive. To `CN(C)c1ccc(N(C)C)cc1` belongs “inactive”; to `Cc1cc(N=Nc2ccccc2C)ccc1N`, “inactive”; to `Cc1cccc(N)c1C`, “inactive”. To `C=CC(=O)OCCN(C)C` belongs “inactive”; to `Oc1ccc(Cl)c(Cl)c1Cl`, “inactive”.

As to `N#CCCCCC#N`, the result was inactive.

`O=c1ccc(=O)[nH][nH]1`: the compound was classed as inactive.

Take `CCC[N+](=O)[O-]`: the call was inactive. The value for `O=[N+]([O-])c1cc(Cl)c(Cl)c(Cl)c1` was “inactive”; that for `ClCCOCOCCCl` was “inactive”.
